For 25 compounds, Potency results are on record in PubChem BioAssay (NCATS).

Results filed as inconclusive are left out. Entries that show only a call come without a potency. Activity calls are given as the source filed them. The call rests on the fitted dose curve; in most records, active means well fitted curve in the direction sought with a large enough effect; inconclusive means small, poorly fitted or top-dose-only effect, or another doubt; inactive means no such curve, though single readings can be large; an effect the other way counts as inactive or inconclusive.

The target in experiment [1] is Aldehyde dehydrogenase, mitochondrial (Homo sapiens) (UniProt P05091). Nature of the experiment: qHTS for Inhibitors of the Aldehyde Dehydrogenase Family (ALDH2) Primary screen (AID 2061308). Further: nearly all actives have a fitted effect of over 55% in size.
In experiment [2] the target is Retinaldehyde dehydrogenase 3 (Homo sapiens) (UniProt P47895). Description: qHTS for Inhibitors of the Aldehyde Dehydrogenase Family (ALDH1A3) Primary screen (AID 2061315).

Consider `O=S(=O)(c1ccc(C(F)(F)F)cc1)N1CCN(S(=O)(=O)c2ccc3c(c2)OCCO3)CC1`, for which the Potency entry in experiment [1] and in experiment [2] was “inactive” throughout.
For the compound `Fc1cc(Nc2nc(-c3ccncc3)nc3ccccc23)ccc1-c1cccc(C(F)(F)F)c1`, the Potency entry in experiment [1] and in experiment [2] was “inactive” in each case.
Turning to `COC(=O)c1ccc(O)c2ncc(-c3ccc(C(=O)NCCCN(C)C)cc3)cc12`, the Potency result in experiment [1] and in experiment [2] was “inactive” throughout.
Regarding `CCCn1c(-c2ccc(F)cc2)nc2c(NCCCN(CC)CC)nc(C)nc21`, the Potency result in experiment [1] and in experiment [2] was “inactive” throughout.
On to `Nc1ccccc1OCCn1c(CCNC(=O)C2CCCCC2)nc2ccccc21`, for which the Potency entry in experiment [1] and in experiment [2] was “inactive” in each case.
Consider `O=C1c2ccccc2C(=O)N1c1cccc2cnccc12`, for which the Potency result in experiment [1] and in experiment [2] was “inactive” in each case.
Turning to `CCN(CC)CCCCn1c(-c2ccccc2)nc2c(NC3CCCCC3)nc(C)nc21`, the Potency entry in experiment [1] and in experiment [2] was “inactive” in each case.
Consider `Cc1ccc(C(=O)Nc2ccc(S(=O)(=O)Nc3nccs3)cc2)cc1C`, for which the Potency result in experiment [1] and in experiment [2] was “inactive” throughout.
As to `NC(=O)C1CCN(c2nc(-c3ccccc3)cs2)CC1`, the Potency result in experiment [1] and in experiment [2] was “inactive” each time.
For `c1csc(CNc2ncnc3ccc(-c4ccoc4)cc23)c1`, the Potency entry in experiment [1] and in experiment [2] was “inactive” in each case.
Take `CCOC(=O)CCCC(=O)Nc1ncnc2c1C(c1ccccc1)c1c(ccc3ccccc13)O2` (stereo not given): the Potency result in experiment [1] and in experiment [2] was “inactive” throughout.
Turning to `COc1cccc(C2c3c(ncn(-c4cccc(F)c4)c3=N)Oc3ccc4ccccc4c32)c1` (stereo not given), the Potency entry in experiment [1] and in experiment [2] was “inactive” each time.
In the case of `CC#CC(=O)Nc1ccc2ncnc(Nc3cccc(Br)c3)c2c1`, the Potency result in experiment [1] and in experiment [2] was “inactive” throughout.
As to `Cc1ccc(NC(=O)CN2C(=O)N/C(=C\c3cccn3-c3ccc(C(=O)NC#N)cc3)C2=O)cc1`, the Potency result in experiment [1] and in experiment [2] was “inactive” throughout.
Regarding `CCCn1c(C)nc2c(NCC3CCCN3CC)nc(C)nc21` (stereo not given), the Potency entry in experiment [1] and in experiment [2] was “inactive” in each case.
On to `Cc1cc(C)n2ncc(C(=O)Nc3ccccc3Sc3ccccc3)c2n1`, for which the Potency entry in experiment [1] and in experiment [2] was “inactive” in each case.
As for `N#CN1CCC(NS(=O)(=O)c2cccc(F)c2)C1` (stereo not given), the Potency result in experiment [1] and in experiment [2] was “inactive” in each case.
For `COc1ccccc1NC(=O)c1cc(-c2ccc(C)c(C)c2)nc2ccccc12`, the Potency result in experiment [1] and in experiment [2] was “inactive” each time.
Regarding `COc1cccc(C2c3c(ncn(-c4ccc(-c5ccccc5)cc4)c3=N)Oc3ccc4ccccc4c32)c1` (stereo not given), the Potency entry in experiment [1] and in experiment [2] was “inactive” throughout.
For the compound `CCOC(=O)c1ccc(-c2ccc3ncnc(NCc4ncc[nH]4)c3c2)o1`, the Potency entry in experiment [1] and in experiment [2] was “inactive” throughout.
On to `C=CC(C)(C)c1[nH]c2ccccc2c1C[C@@H]1NC(=O)[C@H](C)NC1=O`, for which the Potency entry in experiment [1] and in experiment [2] was “inactive” in each case.
Regarding `CCC(C)(CCN1CCOCC1)N(Cc1cc2ccccc2n(C)c1=O)C(=O)C1CCCCC1` (stereo not given), the Potency entry in experiment [1] and in experiment [2] was “inactive” throughout.
On to `COc1ccc(C(=O)N(Cc2ccccc2)Cc2cccs2)c(O)c1`, for which the Potency entry in experiment [1] and in experiment [2] was “inactive” in each case.
In the case of `CC[C@]1(O)C[C@H]2CN(CCC3C(=Nc4ccccc43)[C@@](C(=O)OC)(c3cc4c(cc3OC)N(C)[C@H]3[C@@](O)(C(N)=O)[C@H](O)[C@]5(CC)C=CCN6CC[C@]43[C@@H]65)C2)C1` (stereo not given in full), the Potency result in experiment [1] and in experiment [2] was “inactive” in each case.
For the compound `COc1ccc(C2c3c(nc(C)[nH]c3=O)Oc3ccc4ccccc4c32)cc1OC` (stereo not given), the Potency entry in experiment [1] and in experiment [2] was “inactive” throughout.
